The values below come from PubChem BioAssay.

Activity calls are given as the source filed them. Unless noted, the rule behind the calls is not given here.

Assay [1] has as its system Wnt5a (protein binding on small-molecule microarray). Put plainly: small molecules binding Wnt5a protein – biophysical, small-molecule microarray, 635/667 nm fluorescence, primary screen (AID 1142).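 Note: fluorescence read at 667 nm with signal to noise per printed feature.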 The following applies: 635 nm fluorescence, higher = more signal.
Assay [2] is described as follows: ATP-based viability of Huh7 replicon cells – cell-based, CellTiter-Glo luminescence, basal, 48 h, cytotoxicity control for HCV replication inhibitor project, primary screen (AID 1143).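 Note: Huh7 hepatoma cells carrying a hepatitis C replication reporter with no stimulus; test concentration not given here.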 The following applies: higher = more signal, called active from +8 up or from −8 down. In general terms: A replicon is a self-replicating genome or part of one, used to study replication in cells.

The nature of assay [3]: Pseudomonas biofilm growth suppression – PAO1 strain, BacTiter-Glo luminescence, LB-PBS, primary screen (AID 1144). The conditions noted are these: P. aeruginosa PAO1 biofilm, 12 h, higher = more signal.
Assay [4] is described as follows: basal CRE-LacZ reporter activity in PC12 – cell-based, unstimulated, primary screen (AID 1145). The conditions noted are these: no forskolin, luminescence, 4.5 h, higher = more signal, called active from +8 up or from −8 down.
Assay [5] in a line: forskolin-driven CRE-LacZ activity in PC12 – cell-based, CRE-LacZ reporter, forskolin-stimulated, primary screen (AID 1146).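 Note: PC12 cells with 6xCRE LacZ reporter stimulated by forskolin 10 µM; beta-galactosidase reporter signal reflecting CREB driven transcription.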 The conditions noted are these: luminescence, 4.5 h, higher = more signal, called active from +8 up or from −8 down.
The target in assay [6] is Streptavidin (Streptomyces avidinii) (UniProt P22629). Put plainly: compounds binding control protein streptavidin – biophysical, small-molecule microarray, 635/667 nm fluorescence, artefact control for SMM compound annotation, primary screen (AID 1147).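 Note: signal reflects streptavidin binding to arrayed compounds as a control protein.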 The following applies: higher = more signal.
Streptavidin (Streptomyces avidinii), sequence (P22629 whole entry, looked up): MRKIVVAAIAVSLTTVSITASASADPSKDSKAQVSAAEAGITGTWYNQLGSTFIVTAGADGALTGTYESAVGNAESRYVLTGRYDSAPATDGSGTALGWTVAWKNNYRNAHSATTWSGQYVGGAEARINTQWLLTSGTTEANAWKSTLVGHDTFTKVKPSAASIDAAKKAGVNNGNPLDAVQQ
The nature of assay [7]: probe aInhba binding on compound microarray – biochemical, small-molecule microarray, 635/667 nm fluorescence, primary screen (AID 1148).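 Note: score merges 667nm spot fluorescence with signal-to-noise for antibody binding to printed compounds.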 The conditions noted are these: higher = more signal.
The target in assay [8] is Torsin-1A (Homo sapiens) (UniProt O14656). The assay is described as follows: TOR1A wild-type binding on microarray – cell lysate, small-molecule microarray, lysate, 635/667 nm, primary screen (AID 1149). The following applies: COS7 hTOR1A-WT lysate, 635 nm fluorescence, higher = more signal.
Torsin-1A (Homo sapiens), sequence (O14656 whole entry, looked up): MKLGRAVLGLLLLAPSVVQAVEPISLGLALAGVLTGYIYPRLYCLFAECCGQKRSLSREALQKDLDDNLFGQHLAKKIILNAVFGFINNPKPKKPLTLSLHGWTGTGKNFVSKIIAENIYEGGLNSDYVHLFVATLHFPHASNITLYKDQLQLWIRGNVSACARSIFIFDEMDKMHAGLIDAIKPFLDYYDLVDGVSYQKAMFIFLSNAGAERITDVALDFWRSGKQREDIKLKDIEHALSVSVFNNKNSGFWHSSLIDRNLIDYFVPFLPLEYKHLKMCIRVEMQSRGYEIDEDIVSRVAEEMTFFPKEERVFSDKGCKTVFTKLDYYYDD
Assay [9] shares this target. Put plainly: torsin A mutant lysate binding on microarrays – cell lysate, small-molecule microarray, COS7 lysate, 635/667 nm fluorescence, primary screen (AID 1150).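 Note: score pools 667 nm emission and signal to noise measuring lysate protein binding.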 The following applies: COS7 hTOR1A mutant lysate, 635 nm fluorescence, higher = more signal.
Assay [10] concerns Sonic hedgehog protein (Shh). Put plainly: Sonic hedgehog microarray binding compounds – biochemical, small-molecule microarray, 635/667 nm fluorescence, primary screen (AID 1151).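 Note: Shh protein binding to compounds spotted on small-molecule microarray slides; score combines spot fluorescence intensity with signal-to-noise across triplicate slides.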 The conditions noted are these: 635 nm fluorescence, higher = more signal.

In the case of `O=C(c1ccccc1)N1Cc2ccccc2[C@@H]2OC(c3ccc(OCCCO)cc3)=N[C@]2(Cc2ccccc2)C1=O`, the composite z-score in assay [1] is 0.624; in assay [6], 0.215; in assay [7] it was 0.188; with Torsin-1A (Homo sapiens) [8] it was 0.236; with Torsin-1A (Homo sapiens) [9], 0.423; in assay [10] it was 1.33. Also, the z-score in assay [2] was -3.55 (inactive); in assay [3] it was -0.554 (inactive); in assay [4], 1.35 (inactive); in assay [5], 0.715 (inactive).

On to `C=CCOC(=O)[C@H]1[C@@H]2C(=O)O[C@@H](c3ccccc3)[C@@H](c3ccccc3)N2[C@@H](c2ccc(OCCOC(=O)[C@H]3C[C@H]4C(=O)N5CCC[C@H]5C(=O)N4[C@H]3c3ccc(O)cc3)cc2)[C@]12C(=O)Nc1ccc(I)cc12`, for which the composite z-score turned out to be 1.61 in [1]; 1.93 in assay [6]; 1.3 in assay [7]; 2.59 with Torsin-1A (Homo sapiens) [8]; 2.65 in the assay with Torsin-1A (Homo sapiens) [9]; 2.04 in assay [10]. Also, the z-score in [2] was -2.04 (inactive); in assay [3] it was 1.03 (inactive); in assay [4], 0.0043 (inactive); in assay [5], 0.803 (inactive).

On to `C=CCC(OC(C)=O)[C@@H]1[C@@H](N(Cc2cccc3ccccc23)C(=O)c2ccc(-c3ccccc3)cc2)c2cc(OCCCO)ccc2N1C(=O)Cc1ccc(OC)cc1` (stereo not given in full), for which the composite z-score in assay [1] was 0.36; in [6] it was 0.311; in assay [7], 0.0018; with Torsin-1A (Homo sapiens) [8], 0.0276; with Torsin-1A (Homo sapiens) [9], -0.265; in assay [10], 0.179. Moreover, the z-score in assay [2] was -0.454 (inactive); in [3], -0.266 (inactive); in assay [4], -0.491 (inactive); in [5] it was 0.117 (inactive).

For the compound `C=C(CCCC)C(=O)CC[C@H](OC(=O)c1cccnc1)c1ccccc1OCCO`, the composite z-score in assay [1] was 0.218; in assay [6], -0.423; in [7] it was -0.128; in the assay with Torsin-1A (Homo sapiens) [8], 1.07; in the assay with Torsin-1A (Homo sapiens) [9], 0.218; in [10] it was 0.552. In addition, the z-score in assay [2] is -2.15 (inactive); in [3], -0.0162 (inactive); in assay [4], 2.21 (inactive); in [5], 1.94 (inactive).

Take `COc1ccc(CCN2C(=O)[C@@]3(c4ccc([N+](=O)[O-])cc4)CC(=O)N(C4CCCCC4)[C@@H]3c3ccc(CO)cc32)cc1`: the composite z-score in assay [1] is -0.0463; in assay [6], -0.298; in assay [7], 0.158; in the assay with Torsin-1A (Homo sapiens) [8], 0.209; with Torsin-1A (Homo sapiens) [9], 0.128; in [10], 1.19. The z-score in [2] was 0.443 (inactive); in assay [3] it was 0.0718 (inactive); in [4], -0.0512 (inactive); in assay [5], 0.86 (inactive).

Take `O=C1O[C@H](c2ccccc2)[C@H](c2ccccc2)N2[C@H]1[C@@H](C(=O)Nc1nc3ccccc3s1)[C@]1(C(=O)Nc3ccc(C#CC4(O)CCCCCC4)cc31)[C@H]2c1ccc(OCCO)cc1`: the composite z-score in [1] stood at 0.248; in assay [6], 1.18; in assay [7], 0.284; with Torsin-1A (Homo sapiens) [8], 0.401; in the assay with Torsin-1A (Homo sapiens) [9], 1.01; in [10], 1.68. For the same compound, the z-score in assay [2] was -1.04 (inactive); in [3], -1.88 (inactive); in assay [4] it was -0.402 (inactive); in assay [5], 0.858 (inactive).

For `[N-]=[N+]=Nc1ccccc1[C@H]1OC(c2ccc(OCCCO)cc2)=N[C@@]1(Cc1ccccc1)C(=O)O`, the composite z-score in [1] turned out to be 0.0316; in [6], 0.365; in assay [7], 0.0342; with Torsin-1A (Homo sapiens) [8] it was 0.395; in the assay with Torsin-1A (Homo sapiens) [9], 0.306; in assay [10], 1.07. In addition, the z-score is -1.1 (inactive) in assay [2], -0.0839 (inactive) in assay [3], -0.0249 (inactive) in assay [4] and -1.38 (inactive) in [5].

On to `CC(C)(C)OC(=O)CC[C@@]1(C(=O)NCCN2CCOCC2)N=C(c2ccc(OCCCO)cc2)O[C@@H]1c1ccccc1N=[N+]=[N-]`, for which the composite z-score in assay [1] was 0.492; in assay [6], 0.554; in assay [7], 0.0614; with Torsin-1A (Homo sapiens) [8], 1.67; in the assay with Torsin-1A (Homo sapiens) [9] it was 1.43; in assay [10], -0.431. Besides, the z-score in [2] is -1.34 (inactive); in assay [3], 1.45 (inactive); in assay [4] it was 1.55 (inactive); in assay [5] it was -0.564 (inactive).

Consider `O=C1O[C@H](c2ccccc2)[C@H](c2ccccc2)N2[C@H]1[C@@H](C(=O)O)[C@]1(C(=O)Nc3ccc(C#CCCO)cc31)[C@H]2c1ccc(O)cc1`, for which the composite z-score is -0.0604 in assay [1]; -0.668 in assay [6]; 0.161 in assay [7]; 0.309 with Torsin-1A (Homo sapiens) [8]; 0.499 with Torsin-1A (Homo sapiens) [9]; 0.0441 in [10]. The z-score in assay [2] was -1.04 (inactive); in assay [3], 0.301 (inactive); in assay [4] it was -1.28 (inactive); in [5], -1.37 (inactive).

Regarding `COC(=O)c1c(CC[C@@H](CO)NC(=O)N[C@@H](C)Cn2cc(C3(O)CCCCC3)nn2)oc(C(C)=O)c1C(=O)OC`, the composite z-score in assay [1] is 0.315; in assay [6], 0.533; in assay [7], 0.225; with Torsin-1A (Homo sapiens) [8] it was 1.07; with Torsin-1A (Homo sapiens) [9], 0.91; in [10] it was 2.06. For the same compound, the z-score in assay [2] is -2.63 (inactive); in [3], -1.04 (inactive); in assay [4], 1.59 (inactive); in assay [5] it was 0.214 (inactive).

In the case of `COc1cc2c(cc1OC)CN(C(=O)[C@H]1[C@@H]3C(=O)O[C@@H](c4ccccc4)[C@@H](c4ccccc4)N3[C@@H](c3ccc(O)cc3)[C@]13C(=O)Nc1ccc(C#CC4=CCCCC4)cc13)CC2`, the composite z-score came out at 0.657 in assay [1]; 1.45 in [6]; 0.288 in [7]; 0.302 with Torsin-1A (Homo sapiens) [8]; 0.454 with Torsin-1A (Homo sapiens) [9]; 1.07 in assay [10]. For the same compound, the z-score in assay [2] was -2.62 (inactive); in assay [3], -0.693 (inactive); in assay [4], -0.375 (inactive); in assay [5], -0.267 (inactive).

For the compound `COCCCNC(=O)C1N=C(c2ccc(OCCCO)cc2)N(c2ccccc2)O1` (stereo not given), the composite z-score was found to be 0.282 in [1]; 0.51 in assay [6]; 0.151 in [7]; 0.777 with Torsin-1A (Homo sapiens) [8]; 0.442 with Torsin-1A (Homo sapiens) [9]; 0.264 in [10]. Moreover, the z-score was -2.78 (inactive) in assay [2], 0.708 (inactive) in assay [3], -0.207 (inactive) in [4] and 0.72 (inactive) in assay [5].

Consider `CCCC#C[Si](O[C@H](CC)c1cn([C@H](CO)Cc2ccccc2)nn1)(C(C)C)C(C)C`, for which the composite z-score in assay [1] is 0.998; in assay [6] it was 0.949; in [7], -0.128; in the assay with Torsin-1A (Homo sapiens) [8], 0.402; in the assay with Torsin-1A (Homo sapiens) [9] it was 0.511; in [10] it was 0.482. The z-score in [2] is -0.727 (inactive); in assay [3], -0.259 (inactive); in assay [4], -0.388 (inactive); in assay [5], -0.0711 (inactive).

In the case of `O=C(NCc1ccccc1)[C@@H]1c2ccccc2C(=O)N(CC23CC4CC(CC(C4)C2)C3)[C@H]1c1ccc(CO)cc1`, the composite z-score in assay [1] is 0.237; in [6], 0.467; in assay [7], -0.377; in the assay with Torsin-1A (Homo sapiens) [8], 0.239; with Torsin-1A (Homo sapiens) [9], 0.654; in assay [10], 1.83. The z-score is -2 (inactive) in assay [2], 0.196 (inactive) in assay [3], -0.439 (inactive) in assay [4] and 0.707 (inactive) in assay [5].
